Measured values reported in PubChem BioAssay AID593 (National Center for Advancing Translational Sciences (NCATS), 2007).
Out of some 59,000 compounds screened, about 540 (0.92%) were called active. Inconclusive results (about 33%) are left out. Rule as the data show it: active = max fluorescein-equivalent concentration above about 10 nM; inconclusive = between about 1.1 nM and that limit; inactive = weaker than that. Only a selection was taken, and actives are over-represented in it overall.

Test: qHTS Assay for Spectroscopic Profiling in Fluorescein Spectral Region
Conditions: Compound autofluorescence, 480/540 nm; max fluorescein-equivalent concentration: stronger effect = higher value; outcome: fluorescein-equivalent
Description: NIH Molecular Libraries Screening Centers Network [MLSCN]
NIH Chemical Genomics Center [NCGC]
Occasionally, the artifactual effect may originate from the compound's own spectral or other biophysical properties which generally tend to track its assay concentration. Pre-screening/profiling the library with respect to the compounds' spectral properties should help one exclude false positives early on. While the most informative fluorescent profiling data set is obtained by performing a full excitation and emission scan of each well by using a monochromator-based plate reader, such an approach is practical only on a very limited scale as scanning each well requires long time. An alternative approach, applied here, is to perform plate reader scans using selected excitation and emission wavelength pairs to generate a multidimensional relational database that correlates compound concentration and the respective relative fluorescence intensity at a given wavelength set. A standard curve of fluorescein present on each plate as six-point concentration series, was used to compute a normalized fluorescence response, termed dye-equivalent concentration, for each compound at each concentration.
NCGC Assay Protocol Summary:
100 mM Tris buffer, pH 8.0
The wells in columns 1 through 4 of a Kalypsys polypropylene 1536-well compound plate were filled with standard solutions of fluorophore corresponding to the spectral region of interest. Solutions of Fluorescein were placed in the following wells: Q1, R1: 3 mM, Q2, R2: 300 uM, Q3, R3: 30 uM, Q4, R4: zero (DMSO), S1, T1: 3 uM, S2, T2: 900 nM, S3, T3: 300 nM, S4, T4: zero (DMSO).
Six uL of buffer were dispensed to 1536-well Greiner black plates. Compounds and dye standards (23 nL) were transferred via Kalypsys PinTool. The plates were incubated for 15 min at room temperature, and then read on ViewLux (Perkin-Elmer) High-throughput CCD imager using 480 nm and 540 nm excitation and emission filter set.
Keywords: NIH Roadmap, MLSCN, MLI, MLSMR, qHTS, NCGC, Fluorescein, Fluorescent Profiling.

| Structure (SMILES) | max fluorescein-equivalent concentration |
| --- | --- |
| CC(C)CCC1(CCN)C(=O)NC(=O)NC1=O | inactive |
| COc1ccc(-c2nc(CS(=O)CC(=O)N3CCC4(CC3)OCCO4)c(C)o2)cc1 (stereo not given) | inactive |
| CN1C2C=C(N(C(=O)c3ccc(Cl)cc3)c3ccccc3)CC1CC2 (stereo not given) | 10 nM (active) |
| CCC(=NCc1ccco1)c1c(O)n(Cc2ccccc2)c(=O)[nH]c1=O | inactive |
| CCN1C[C@@]2(COC)CC[C@H](OC)[C@]34[C@@H]1[C@]1(OCO[C@@]15C[C@@H](OC)C1C[C@H]3[C@H]5[C@@H]1OC)[C@H](O)[C@@H]24 | inactive |
